JMJD2E inh – blocks human JMJD2E demethylase activity. B2RXH2. JMJD2E catalytic domain, FDH-coupled NADH fluorescence (FDH is formaldehyde dehydrogenase). Potency, µM (highest dose often 57.1 µM), usual class: inhibitors. 1.6% of 230,000 active. AID 2147; active means well fitted inhibition curve with a large enough effect, not every such curve was filed as active; inconclusive means small, poorly fitted or top-dose-only effect, or another doubt; inactive means no such curve, though single readings can be large or run the other way; further: nearly all actives have a fitted effect of over 50% in size
Target sequence (B2RXH2 1-337 limits assumed): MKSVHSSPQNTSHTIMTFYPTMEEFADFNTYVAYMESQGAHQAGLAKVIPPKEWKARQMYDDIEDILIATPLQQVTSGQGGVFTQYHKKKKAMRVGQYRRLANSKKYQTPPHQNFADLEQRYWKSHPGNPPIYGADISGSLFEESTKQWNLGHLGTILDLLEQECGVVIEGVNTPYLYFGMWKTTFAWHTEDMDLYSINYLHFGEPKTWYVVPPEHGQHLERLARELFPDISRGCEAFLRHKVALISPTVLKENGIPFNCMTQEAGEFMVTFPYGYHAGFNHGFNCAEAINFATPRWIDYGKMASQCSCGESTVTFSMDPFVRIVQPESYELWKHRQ
Tau fluor cs – counter-screen for tau fibril formation inhibitors; 0.93% of 280,000 active; AID 1463; Potency, µM (highest dose often 57.7 µM); tau K18 P301L Alexa594 fluorescence, heparin fibrillization; further: nearly all actives have a fitted effect of over 55% in size
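Human K18 P301L tau (15 uM unlabeled plus 0.24 uM Alexa 594-labeled, final) in 100 mM sodium acetate pH 7 was mixed with compound and 20 uM heparin and incubated 6 hr at 37 C.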
Coupling enz – counter-screen for Giardia aldolase inhibitors: coupling enzyme system; coupling enzyme system counterscreen, AmpLite Red fluorescence; activity change, negative = inhibition, % at 58.2 µM, hits read low; 0.67% of 290,000 active; in the data active means activity change below about -30%
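Counterscreen of the coupled detection system alone, without aldolase: glyceraldehyde-3-phosphate coupling enzymes plus AmpLite Red readout. Compounds at 57.5 uM final, 10 min RT preincubation, 20 min RT reaction, fluorescence 525/598 nm.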
Tau fibril FP – blocks human tau fibril formation measured by polarization; P10636; K18 P301L tau heparin fibrillization, Alexa594 FP, 6 h; Potency, µM (doses to about 57.7 µM), most hits filed as inhibitors; 0.39% of 280,000 active; AID 1468; further: nearly all actives have a fitted effect of over 55% in size
Target sequence (P10636 561-689 P618L limits assumed): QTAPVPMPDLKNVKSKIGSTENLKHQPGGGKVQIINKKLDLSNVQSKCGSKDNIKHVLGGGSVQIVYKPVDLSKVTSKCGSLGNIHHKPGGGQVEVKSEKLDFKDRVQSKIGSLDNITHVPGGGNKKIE
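Human tau K18 […] P301L fragment, 15 uM unlabeled plus 0.24 uM Alexa 594-labeled tau (final), with compound and 20 uM heparin in 100 mM sodium acetate pH 7; 6 hr at 37 C, then Alexa 594 FP read.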
Tau fibril ThT – inhibitors of human tau fibril formation, thioflavin T binding. Potency, µM (highest dose often 57.4 µM), usual class: inhibitors. AID 1460. P10636. recombinant tau K18 P301L, heparin-induced fibrillization, ThT fluorescence. 2.1% of 270,000 active; further: nearly all actives have a fitted effect of over 55% in size
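Using a mix of unlabeled (15 uM) and Alexa 594-labeled (0.24 uM) tau K18 P301L, heparin-triggered fibrillization over 6 hr at 37 C was scored by ThT fluorescence.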
Of the large screens only hits and unclear results are named; the others gave an inactive call; ! = not confirmed by another sample; [ ] = remark or other dose. This is a sample that favours compounds with a hit; in the whole collection about 3% have one here. Unless noted, the call rests on the fitted dose curve; in most records, active means well fitted curve in the direction sought with a large enough effect; inconclusive means small, poorly fitted or top-dose-only effect, or another doubt; inactive means no such curve, though single readings can be large; an effect the other way counts as inactive or inconclusive.

COc1ccccc1Nc1nc(-c2ccc3c(c2)NC(=O)CO3)cs1	Tau fluor cs 11.2µM[quencher], Tau fibril ThT 14.1µM
O=C1/C(=C/c2ccc(O)c([N+](=O)[O-])c2)SC(=S)N1Cc1ccccc1	Tau fluor cs inconclusive, Tau fibril ThT 7.1µM
O=C(O/N=C1\CCCCC1c1ccc([N+](=O)[O-])cc1[N+](=O)[O-])c1c(F)cccc1F (stereo unspecified)	JMJD2E inh inconclusive, Tau fluor cs inconclusive, Coupling enz -30.9
Cc1cccc(CCNC(=O)c2c[nH]c3ccc(S(=O)(=O)Nc4ccccc4F)cc3c2=O)c1	Tau fluor cs inconclusive, Tau fibril FP 7.1µM (no result: JMJD2E inh, Coupling enz)
N[C@H](C(=O)N[C@@H]1C(=O)N2C(C(=O)O)=C(Cl)CS[C@@H]12)c1ccccc1	JMJD2E inh 14.1µM! (no result: Tau fluor cs, Tau fibril FP, Tau fibril ThT)
COc1ccc(C)cc1NC(=O)CN1C(=O)CCc2cc(S(=O)(=O)N3CCOCC3)ccc21	none (no result: JMJD2E inh, Coupling enz)
COC(=O)N1C2CC3(C)C=C(C)OC1(C)C3c1ccccc12 (stereo unspecified)	none
CN(C)c1ccc(Nc2nc(N)c([N+](=O)[O-])c(N3CCOCC3)n2)cc1	Tau fluor cs inconclusive, Tau fibril ThT 16µM
COc1ccc(-c2cc(C(F)(F)F)c3c(=O)n(-c4ccccc4)[nH]c3n2)cc1	Tau fluor cs inconclusive, Tau fibril ThT 8.91µM
COc1cccc(N/N=C/c2cccc(Br)c2O)c1	JMJD2E inh inconclusive, Tau fluor cs 18µM[quencher], Tau fibril ThT 18µM
C[C@](N)(Cc1ccc(O)c(O)c1)C(=O)O	JMJD2E inh 16µM!, Tau fluor cs inconclusive, Coupling enz -58!, Tau fibril FP inconclusive, Tau fibril ThT inconclusive
Cc1cc(C)cc(NC(=O)C2CCCN(S(=O)(=O)c3cccc4nsnc34)C2)c1 (stereo unspecified)	none (no result: JMJD2E inh, Coupling enz)
Cc1ccc(-n2ncc(C(=O)Nc3ccc4c(c3)OCO4)c2C2CCN(C(=O)OC(C)(C)C)CC2)cc1	Tau fluor cs 13µM[quencher], Tau fibril ThT inconclusive (no result: JMJD2E inh, Coupling enz)
COc1ccc(-c2cn3cccnc3n2)cc1NC(=O)c1c(F)cccc1F	Tau fibril FP inconclusive (no result: JMJD2E inh, Coupling enz)
Cc1nc(C)c(-c2csc(Nc3cccc(O)c3)n2)s1	JMJD2E inh inconclusive, Tau fluor cs 18µM[quencher], Tau fibril FP inconclusive, Tau fibril ThT 4.5µM
Cc1cc2nc(CS)[nH]c2cc1C	Tau fibril ThT 32µM
O=C(Nc1ccc2c(c1)OCCO2)c1ccc(Cl)c([N+](=O)[O-])c1	Tau fluor cs inconclusive, Tau fibril ThT inconclusive
CC(C)c1ccc(C2NC(=O)NC3=C2CCc2ccccc23)cc1 (stereo unspecified)	JMJD2E inh inconclusive, Tau fibril ThT inconclusive
CC1=CC(C)(C)Nc2ccc(OC(=O)c3ccco3)cc21	Tau fibril ThT inconclusive
CC(C)OCCCNC(=O)c1ccc(-n2c(-c3ccccc3)cc3c2CCCC3)cc1	Tau fluor cs inconclusive, Tau fibril FP 14.1µM (no result: JMJD2E inh, Coupling enz)
COc1ccc(C2CC(O)(c3ccccc3)Oc3cc(OC)c(OC)c(OC)c32)cc1 (stereo unspecified)	Tau fluor cs inconclusive, Coupling enz -38.7!
O=C(CCN1CCN(C(c2ccccc2)c2ccccc2)CC1)N/N=C/c1ccc(O)cc1	Tau fluor cs inconclusive
COC(=O)C(CC(C)C)NC(=O)C(N)Cc1ccccc1 (stereo unspecified)	none
O=C(Nc1ccc(C(O)(C(F)(F)F)C(F)(F)F)cc1)c1ccc(Cl)c([N+](=O)[O-])c1	Tau fluor cs 13µM[quencher], Tau fibril ThT inconclusive
C=CCn1c(C)cc(C2=NNC(=Nc3ccc(C)cc3)SC2)c1C	Tau fibril ThT inconclusive
CC1=CC(c2ccccc2)n2nc(NS(=O)(=O)c3ccc(C)cc3)nc2N1 (stereo unspecified)	Tau fluor cs inconclusive, Tau fibril FP inconclusive, Tau fibril ThT 11.2µM
COc1ccc(OC)c(Nc2nc(-c3sc(NC(=O)c4ccccc4)nc3C)cs2)c1	Tau fluor cs inconclusive, Tau fibril ThT inconclusive
Cc1cc(N2CCN(C)CC2)nc2ccc(NC(=O)c3ccc(C(C)(C)C)cc3)cc12	Tau fluor cs inconclusive, Tau fibril ThT inconclusive (no result: JMJD2E inh, Coupling enz)
O=C(Cn1c(SCCOc2ccccc2Cl)nc2ccccc21)N1CCCCC1	none (no result: JMJD2E inh, Coupling enz)
Oc1ccc(/C(Cc2ccccn2)=N\Nc2ccccc2)c(O)c1	JMJD2E inh inconclusive, Tau fluor cs 11µM[quencher], Tau fibril ThT inconclusive
COc1ccc(NC(=O)c2nc(S(C)(=O)=O)ncc2N(Cc2ccc(C)cc2)Cc2ccco2)cc1Cl	Tau fibril FP inconclusive (no result: JMJD2E inh, Coupling enz)
C/C(=N\NC(=O)CSCc1ccccc1Cl)c1cc(O)ccc1O	JMJD2E inh 4.5µM, Tau fluor cs inconclusive, Tau fibril FP inconclusive, Tau fibril ThT inconclusive
COC(=O)CC1(c2ccccc2)C(=O)c2ccccc2C1=O	none
CC[C@H](C)[C@H](NC(=O)[C@H](C)NC(=O)[C@H](Cc1cnc[nH]1)NC(=O)[C@@H]1CCCN1C(=O)CNC(=O)[C@H](CC(C)C)NC(=O)[C@H](CC(C)C)NC(=O)[C@H](Cc1ccc(O)cc1)NC(=O)CNC(=O)[C@H](C)NC(=O)[C@H](CO)NC(=O)[C@H](CC(N)=O)NC(=O)[C@H](CC(C)C)NC(=O)[C@@H](NC(=O)[C@H](Cc1c[nH]c2ccccc12)NC(=O)CN)[C@@H](C)O)C(=O)N[C@@H](CC(=O)O)C(=O)N[C@@H](CC(N)=O)C(=O)N[C@@H](Cc1cnc[nH]1)C(=O)N[C@@H](CCCNC(=N)N)C(=O)N[C@@H](CO)C(=O)N[C@@H](Cc1ccccc1)C(=O)N[C@@H](CO)C(=O)N[C@@H](CC(=O)O)C(=O)N[C@@H](CCCCN)C(=O)N[C@@H](Cc1cnc[nH]1)C(=O)NCC(=O)N[C@@H](CC(C)C)C(=O)N[C@H](C(N)=O)[C@@H](C)O	none (no result: JMJD2E inh, Tau fluor cs, Tau fibril FP, Tau fibril ThT)
COc1ccc(S(=O)(=O)NCc2ccccc2)cc1	none
Cc1cc(SCC(=O)Nc2ccc(O)cc2)n2nc(C)c(-c3ccccc3)c2n1	Tau fluor cs inconclusive, Tau fibril ThT inconclusive
CCOC(=O)c1ccc(-n2c(O)c(/C=N/NC(=O)C3COc4ccccc4O3)c3ccccc3c2=O)cc1 (stereo unspecified)	JMJD2E inh 25µM, Tau fluor cs inconclusive, Tau fibril ThT inconclusive
CC(=O)Nc1ccc(Nc2cc(C(C)C)nc3c(-c4ccccc4)c(C)nn23)cc1	JMJD2E inh inconclusive, Tau fluor cs 13µM[quencher], Tau fibril FP inconclusive, Tau fibril ThT inconclusive
CCOC(=O)C1=C(C)N(c2ccccc2)C(=O)/C1=C\c1ccco1	Tau fibril FP inconclusive, Tau fibril ThT inconclusive
CCOc1ccc(-n2c(=O)c3c(C)c(C)sc3n(CC(=O)c3ccccc3)c2=O)cc1	none (no result: JMJD2E inh, Coupling enz)
O=C(c1ccc2c(c1)N(Cc1ccccc1)C(=O)c1ccccc1S2(=O)=O)N1CCc2ccccc21	none (no result: JMJD2E inh, Coupling enz)
CCOC(=O)c1c(C)[nH]c(N=Nc2cccc(C)c2)c1C	Tau fluor cs inconclusive, Tau fibril ThT 10µM
Cc1c(Br)c(O)c(Br)c2sc(=O)oc12	JMJD2E inh 32µM, Tau fluor cs inconclusive, Tau fibril FP inconclusive, Tau fibril ThT 11µM
NC(CCC(=O)N[C@@H](CS)C(=O)NCC(=O)O)C(=O)O (stereo partly specified)	JMJD2E inh inconclusive, Tau fibril FP inconclusive, Tau fibril ThT 32µM
CC(=O)Nc1ccc(SCC(c2ccccc2)N2CCN(C)CCC2=O)cc1 (stereo unspecified)	none (no result: JMJD2E inh, Tau fluor cs, Tau fibril FP, Tau fibril ThT)
CC1(OC(=O)CCc2ccccc2)C(=O)C=C2C=C(c3ccc(C#N)cc3)N(c3ccccc3)C=C2C1=O (stereo unspecified)	JMJD2E inh 11µM, Tau fibril FP inconclusive, Tau fibril ThT 13µM!
Cc1ccc(C(C)C)c(OCC(=O)N2CCC(c3nc4ccccc4o3)CC2)c1	Tau fibril ThT inconclusive (no result: JMJD2E inh, Coupling enz)
CCOC(=O)CC(NC(=O)CCc1c(C)nc2c(c1C)c(=O)n(C)c(=O)n2C)c1ccc(OCC)c(OC)c1 (stereo unspecified)	none (no result: JMJD2E inh, Coupling enz)
C[C@@]1(C(=O)O)NCCc2cc(O)c(O)cc21	JMJD2E inh inconclusive, Tau fluor cs inconclusive, Tau fibril FP inconclusive, Tau fibril ThT 25µM
Cc1nn(-c2ccccc2)c(N2CCCC2)c1/C=N/NC(=O)c1ccccc1O	JMJD2E inh inconclusive, Tau fluor cs inconclusive, Tau fibril ThT inconclusive
Cc1noc(/C=C/Nc2ccc(F)cc2F)c1[N+](=O)[O-]	Tau fibril ThT 3.2µM
CCOCCCNC(=O)c1ccc(-n2c(-c3ccccc3)cc3c2CCCCC3)cc1	Tau fluor cs inconclusive, Tau fibril FP 20µM (no result: JMJD2E inh, Coupling enz)
O=C(Nc1ccccc1)N1CCN(c2ccccn2)CC1	JMJD2E inh inconclusive
CCOC(=O)CNC(=O)O[C@@H]1C(=O)c2cc(Br)ccc2O[C@H]1c1ccc2c(c1)OCO2	none

Source: PubChem BioAssay (National Center for Advancing Translational Sciences (NCATS))
